FUS suppressor: suppressors of FUS proteinopathy in yeast; S. cerevisiae FUS-expressing, growth rescue, OD600, 24 h; Potency, µM (highest dose often 76.6 µM), usual class: activators; 0.24% of 390,000 active;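 also: plate controls were DMSO vehicle for no effect and reference control for full effect; nearly all actives have a fitted effect of over 55% in size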
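Toxicity suppression screen in FUS-yeast. Cells induced with 2% galactose, starting OD 0.005, treated 24hr at 30C with compounds at multiple final concentrations; growth by OD600.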
aSyn rescue: rescues yeast growth from alpha-synuclein toxicity. Yeast expressing alpha-synuclein, growth rescue, BacTiter-Glo, 24 h. Potency, µM (series often up to 46.1 µM), for the others: at the highest dose growth rescue (activation), most hits filed as activators. 0.14% of 370,000 active. AID 652106; also: % of control where 0% means no effect; nearly all actives have a fitted effect of over 65% in size
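Screening used galactose-induced yeast with toxic alpha-synuclein levels, exposed to compound for 24 hr at 30 deg C. Cell growth, read with BacTiter-Glo luminescence, gave the measured signal.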
Abeta rescue: A-beta toxicity reversal in yeast; yeast expressing A-beta42, growth rescue, OD600, 48 h; response scale: 0% DMSO, 100% iron-clioquinol control; Potency, µM (series often up to 46.1 µM), actives largely listed as activators; 0.063% of 410,000 active; AID 1347071; also: nearly all actives have a fitted effect of over 55% in size
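Growth rescue measured by 600 nm absorbance after 48 h yeast culture at 30 C with compound. Values normalized between DMSO and an equimolar ferric chloride plus clioquinol control.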
TDP43 rescue: inhibitors of TDP-43 toxicity in yeast; TDP-43 expressing yeast growth rescue, BacTiter-Glo, 24 h; Potency, µM (highest dose often 46.1 µM), for inactives: at the top dose growth rescue (activation), hits mostly activators; 1.8% of 410,000 active; also: % of control where 0% means no effect; nearly all actives have a fitted effect of over 50% in size
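Growth rescue of TDP-43-toxic yeast measured as ATP luminescence (BacTiter-Glo). Cells grown to mid-log in raffinose, induced in galactose at OD600=0.02, exposed to compound 24 hr at 30 deg C.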
The depositor's hits bear a star; i = inactive; ? = inconclusive; nt = not tested or not shown. Rows were chosen to be rich in hits. Some 2.1% of all compounds tested hit in one or more screens of this group. Calls follow the shape of the dose curve; as a rule, active = well fitted curve in the direction sought with a large enough effect; inconclusive = small, poorly fitted or top-dose-only effect, or another doubt; inactive = no such curve, though single readings can be large; an effect the other way counts as inactive or inconclusive. Potency is read from the fitted curve at half-maximal effect.

SMILES	FUS suppressor	aSyn rescue	Abeta rescue	TDP43 rescue
CCN(CCO)c1nc(SC)nc2c1sc1nc(-c3ccco3)c3c(c12)CCC3	nt	8%	i	10µM*
O=C(CC(=O)c1ccncc1)c1ccccc1	nt	20µM*	i	?
CC1(C(=O)NS(=O)(=O)c2ccccc2)CCN1C(=O)C1(c2ccc(Cl)cc2)CCC1 (stereo not drawn)	i	8%	i	0%
Clc1cccc(-c2nc3ccc(Cl)cn3c2Cc2ccccc2)c1	i	19%	i	16µM*
COCCNc1nc(C)cc(-c2cc(-c3ccc(Cl)cc3)on2)n1	i	3%	i	?
COc1ccccc1NC(=O)CN1C(=O)C(c2ccc(F)cc2)=NC12CCCCC2	i	nt	i	?
